The source made the active and inactive calls. How the calls were made is not given here.

Chain of Thyroid hormone receptor beta (Homo sapiens) (P10828 whole entry, looked up, the tested form may be a part): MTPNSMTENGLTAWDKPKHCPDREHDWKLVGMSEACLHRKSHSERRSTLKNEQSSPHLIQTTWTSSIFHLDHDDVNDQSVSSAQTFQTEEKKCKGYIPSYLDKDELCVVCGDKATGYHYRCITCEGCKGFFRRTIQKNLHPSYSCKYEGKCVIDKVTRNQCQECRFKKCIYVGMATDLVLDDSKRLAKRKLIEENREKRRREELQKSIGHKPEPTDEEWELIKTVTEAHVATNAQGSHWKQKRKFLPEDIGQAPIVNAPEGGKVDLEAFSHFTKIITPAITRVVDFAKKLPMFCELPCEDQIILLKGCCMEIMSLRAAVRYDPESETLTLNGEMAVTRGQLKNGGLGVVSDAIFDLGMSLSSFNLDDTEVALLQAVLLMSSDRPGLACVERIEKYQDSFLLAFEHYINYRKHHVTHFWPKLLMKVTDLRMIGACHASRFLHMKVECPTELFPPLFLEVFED

This assay concerns the target Thyroid hormone receptor beta (Homo sapiens) (UniProt P10828). Put plainly: Irreversible Binding Assay for Inhibitors of the Interaction of Thyroid Hormone Receptor and Steroid Receptor Coregulator 2. The conditions noted are these: TRb LBD-SRC2 peptide FP after dialysis, at 100 µM. The source says:
NIH Molecular Libraries Probe Production Network [MLPCN] NIH Chemical Genomics Center [NCGC] MLPCN Grant: DK058080 Assay Provider: R. Kip Guy, St. Jude Children's Research Hospital NCGC Assay Overview: Thyroid receptor (TR) regulates many homeostatic processes including basal metabolism, cardiovascular function, body weight, and lipid trafficking. TR modulators are potential therapeutics for obesity and hyperlipidemias but current thyroid analogs have undesirable side effects, particularly cardiac stimulation. To identify whether inhibitors irreversibly block the interaction of TR with the steroid receptor coregulator 2 (SRC2), a fluorescence polarization assay was used (Arnold et al., 2006). […]
NCGC Assay Protocol Summary: One milliliter TRb (1 uM) was incubated with DMSO (4 %), SRC2-2 peptide (100 uM) or compound (100 uM) for 3 hr in assay buffer (20 mM Tris hydrochloride, pH 7.4, 100mM NaCl, 10% glycerol, 1mM EDTA, 0.01% NP-40, 1mM DTT, 1uM T3 and 4% DMSO). […] The protein samples were concentrated using a 10K spin filter column (Amicon Ultra, Millipore) and then quantified by Bradford analysis. For each sample, 20 uL assay buffer containing 2 uM TRb and 40 nM SRC2 Texas Red probe was incubated in a 384 well plate for 3 hr at ambient temperature and read by an Envision (Perkin Elmer) to detect fluorescence polarization of SRC2-2 Texas Red (555 nm excitation and 632 nm emission). […]
In the case of `CC1(C)C2CCC1(C)C(NC(=O)COC(=O)c1ccc(S(C)(=O)=O)c([N+](=O)[O-])c1)C2` (stereo unspecified), the activity change, negative = inhibition was -96% (active).
